An excerpt weighted towards active compounds, which were near 2.6% of everything screened.
TPT1 inh – blocks Candida albicans tRNA 2'-phosphotransferase; recombinant caTPT1, FP RNA substrate dephosphorylation; inhibition, % at 5 µM; 0.81% of 300,000 active; AID 1962;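 active means inhibition above the mean of all tested compounds plus 3 SD, set per screening campaign, cut at about 24% in these data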
IDE inh – inhibitors of human insulin-degrading enzyme in cells | 0.41% of 320,000 active | inhibition, % at 5.59 µM | AID 434962 | P14735 | HEK cells, FAbetaB cleavage, fluorescence polarization;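 active means percent inhibition above the average of all tested compounds plus 3 SD, set per screening campaign, cut at about 16% in these data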;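 further: IDE supplied by intact live HEK cells; FP after avidin binding of uncleaved biotin substrate so inhibition keeps polarization high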
IDE act – IDE (human) activation, cell-based; P14735; HEK cells, FAbeta-B cleavage, fluorescence polarization; 0% vehicle, 100% cell-free pure enzyme wells; activation, % at 5.96 µM; 0.073% of 340,000 active;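 active means activation above the mean of all tested compounds plus 3 SD, set per screening campaign, cut at about 17% in these data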
Myeloid diff 2 – compounds promoting myeloid differentiation; ER-HoxA9 myeloid progenitors, lysozyme-GFP differentiation, flow cytometry; calls only at 10 µM; 1% of 360,000 active; AID 624256;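 active means normalized GFP-positive differentiation at or above the plate's own cutoff, the solvent-only control mean plus 3 SD; inconclusive means no clear call, values can overlap the other calls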;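 further: cells exposed to compound for four days before flow analysis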
CRFBP-R2 block – CRF-BP/CRF-R2 complex antagonism; inhibition, % at 11.8 µM; AID 588475; HEK293 CRF-R2/CRF-BP, CRF-induced calcium fluorescence; 0.59% of 350,000 active;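 active means inhibition of the ligand-induced calcium signal above about 50% at the single tested concentration, limit read from the data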
CRFBP-R2 agonist – agonists of human CRF-binding protein/CRF-R2 receptor complex; HEK293 CRF-R2/CRF-BP, calcium dye fluorescence (FLIPR); percent of saturating CRF peptide response; activation, % at 13.2 µM; 0.46% of 350,000 active; AID 588473;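 active means activation of at least 50%, plus an integration ratio under a set limit after plate pattern correction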
TPT1 inh confirm – TPT1 (C. albicans) inhibition, confirmation. shares compounds with TPT1 inh. recombinant caTPT1, fluorescence polarization, RNase T1 coupled. inhibition, % at 5 µM. 74% of 2,400 active;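 active means inhibition above the primary screen limit, the mean inhibition of all tested compounds plus 3 SD, cut at about 25% in these data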
RNase T1 inh – RNase T1 inhibition in TPT1 counter-screen; shares compounds with TPT1 inh; RNase T1 cleavage, fluorescence polarization, 1536-well; inhibition, % at 5 µM; 83% of 2,400 active; AID 2153;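 active means inhibition above the solvent-only control well mean plus 3 SD, limit set per screening run, cut at about 23% in these data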;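 further: inhibitors block cleavage so intact labeled substrate keeps polarization high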
Target sequence (P00651 whole entry, looked up): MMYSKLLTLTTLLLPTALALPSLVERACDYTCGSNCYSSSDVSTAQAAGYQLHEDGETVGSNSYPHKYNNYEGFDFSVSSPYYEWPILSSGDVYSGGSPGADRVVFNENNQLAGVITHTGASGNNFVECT
IDE inh confirm – confirmation of human insulin-degrading enzyme inhibitors in cells; inhibition, % at 5.59 µM; HEK cells, FAbetaB cleavage, fluorescence polarization; 51% of 1,200 active; shares compounds with IDE inh;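 active means mean inhibition across triplicate wells above the cutoff set by the earlier primary insulin-degrading enzyme screen, cut at about 16% in these data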
HEK293 tox – counter-screen for IDE inhibitors: cytotoxicity in HEK cells; shares compounds with IDE inh; HEK293 cytotoxicity, ATP luminescence; inhibition, % at 5.59 µM; 28% of 1,200 active; AID 449730; in the data active means inhibition above about 22%
A number is an active result; 0 = inactive; ? = inconclusive; - = no result given; + = active, no number.

SMILES	TPT1 inh	IDE inh	IDE act	Myeloid diff 2	CRFBP-R2 block	CRFBP-R2 agonist	TPT1 inh confirm	RNase T1 inh	IDE inh confirm	HEK293 tox
O=C(OCCN1C(=O)c2cccc3c(N4CCOCC4)ccc(c23)C1=O)c1ccc(Cl)cc1Cl	59.3	49.3	0	?	0	176.0	64.4	70.5	48.5	61.5
O=C(c1cccc(Cl)c1)N1CCC(N2CCC(C(=O)N3CCCC3)CC2)CC1	0	0	0	0	0	0	-	-	-	-
Cc1cc(/C=C2\SC(=S)N(C)C2=O)c(C)n1-c1ccccc1O	146.7	27.1	0	+	0	0	146.7	142.2	29.0	47.4
CC1Sc2ccc(S(=O)(=O)N3CCC(C(=O)NCCc4ccccc4)CC3)cc2NC1=O (stereo not given)	0	0	0	0	0	0	-	-	-	-
O=C(OCCN1C(=O)c2cccc3c(N4CCOCC4)ccc(c23)C1=O)c1cccc(Cl)c1	49.0	91.2	-	-	0	175.2	62.0	69.8	81.2	38.3
O=C(C1=NN(c2ccccc2)C2C(=O)N(c3ccccc3Cl)C(=O)C12)c1ccccc1 (stereo not given)	31.4	24.0	0	0	0	134.7	31.9	46.0	28.9	0
CCN1C(=O)[C@@H]2Cc3c([nH]c4ccccc34)C(c3ccc(OC)cc3)N2C1=S (stereo not given in full)	64.8	41.0	0	+	0	0	48.5	59.7	19.9	61.5
Cc1ccc(C(=O)OCC(=O)N(C)c2ccccc2)c(C)c1	0	0	0	0	0	0	-	-	-	-
COc1ccc(Cl)cc1C(=O)Nc1cccc(-c2ccc3nncn3n2)c1	38.4	16.9	0	0	0	0	54.9	28.4	0	22.2
CCCNC(=O)c1onc(CSc2ccc(Cl)cc2)c1C(=O)NC(C)C	0	0	0	0	0	0	-	-	-	-
O=C(OCCN1C(=O)c2cccc3c(N4CCOCC4)ccc(c23)C1=O)c1ccccc1Cl	53.0	112.7	0	0	0	170.1	63.2	69.7	96.2	49.5
CCN(CC)c1ccc2cc(-c3nnc(-c4ccccc4)o3)c(=O)oc2c1	117.1	36.2	0	+	0	191.7	122.2	114.9	82.6	0
Cc1ccc(N=Cc2sc(O)c3ccccc23)cc1	142.4	36.4	0	0	0	59.2	111.3	109.2	57.4	0
CC1C/C(=C/c2cccn2C)C(=O)/C(=C/c2cccn2C)C1 (stereo not given)	190.6	38.9	0	0	0	127.5	187.0	169.6	94.4	22.9
COc1ccc(/C=C2\N=C3CCCCCN3C2=O)cc1OC	0	0	0	0	0	0	-	-	-	-
CCOC(=O)C1C(C(=O)OC)=C(C(=O)OC)c2ccccc2N1S(=O)(=O)C(F)(F)F (stereo not given)	-	-	0	0	0	0	-	-	-	-
CC(C)CC1C(=O)N(Cc2cn(CCC3OCCCO3)nn2)CCS(=O)(=O)N1Cc1ccc(-c2ccc(Cl)nc2)cc1 (stereo not given)	-	-	-	0	0	0	-	-	-	-
O=C(Nc1cccc(NC(=O)c2cccs2)c1)c1ccc2c(c1)OCCO2	0	0	0	0	0	0	-	-	-	-
CC1=C/C(=C\C=C(C#N)C#N)N(C)c2ccccc21	34.0	80.6	0	+	0	0	33.3	43.1	125.1	22.8
Cc1ccc(C)c(NC(=O)CSc2nc3c(c(=O)n2C)SC(C)C3)c1 (stereo not given)	0	0	0	0	0	0	-	-	-	-
CN1CCc2c(sc3c2C(=O)NC(c2ccco2)N3)C1 (stereo not given)	0	0	0	0	0	0	-	-	-	-
O=C(N/N=C/c1sc2ccccc2c1O)c1ccccc1	135.4	33.9	0	?	0	0	135.3	127.6	61.5	114.9
CC1(C)CC(C(CC(=O)N2CCCC2)Cc2ccccc2)CCO1 (stereo not given)	0	0	0	0	0	0	-	-	-	-
CN(Cc1ccccc1)C(=O)CCN1C(=O)c2cccc([N+](=O)[O-])c2C1=O	-	-	-	0	0	0	-	-	-	-
O=C1Nc2ccccc2OCc2c1cccc2[N+](=O)[O-]	0	0	0	0	0	0	-	-	-	-
SMILES	TPT1 inh	IDE inh	IDE act	Myeloid diff 2	CRFBP-R2 block	CRFBP-R2 agonist	TPT1 inh confirm	RNase T1 inh	IDE inh confirm	HEK293 tox
Cc1ccc(S(=O)(=O)NCC(=O)NCC(=O)NCCc2ccc(Cl)cc2)cc1C	-	-	-	0	0	0	-	-	-	-
O=C(C1=NN(c2ccccc2)C2C(=O)N(c3ccccc3)C(=O)C12)c1ccccc1 (stereo not given)	28.1	18.7	0	0	0	67.9	31.6	44.7	23.1	0
C=CCN1C(=O)/C(=C/C=C2/N(CC)c3ccc(S(=O)(=O)N(C)C)cc3N2CC)SC1=S	160.8	22.3	0	+	0	164.5	143.8	138.0	160.4	39.3
NC(=O)C1CCN(c2nc(-c3ccc4ccccc4c3)cs2)CC1	-	0	0	0	0	0	-	-	-	-
O=S(=O)(NCC1CCCO1)c1ccc(S(=O)(=O)N(Cc2ccc(F)cc2)C2CCCCC2)cc1 (stereo not given)	0	0	0	0	0	0	-	-	-	-
COc1ccc(C(=O)N/N=C/c2sc3ccccc3c2O)cc1	139.1	17.3	0	0	0	50.5	145.1	135.5	32.8	86.7
CC(C)(C)C(=O)Nc1cccc(S(=O)(=O)NC2=NCCC2)c1	0	0	0	0	0	0	-	-	-	-
C=CCN1C(=O)c2cccc3c(N4CCCCC4)ccc(c23)C1=O	64.4	21.7	0	0	0	255.5	41.4	57.0	84.9	24.3
CCCCN1C(=O)C2Cc3c([nH]c4ccccc34)CN2C1=S (stereo not given)	25.1	30.3	0	+	0	0	0	38.5	93.8	0
Cc1ccc(O)c(C(=O)c2cc(C#N)c(=O)n(-c3nccs3)c2)c1	55.7	51.1	0	0	0	165.9	54.0	61.4	65.3	0
COC(=O)c1ccc(CC(=O)c2nc3ccccc3s2)cc1	0	0	0	0	0	0	-	-	-	-
N#C/C(=C\c1ccc(O)c(O)c1)C(=O)Nc1ccccc1	33.3	25.6	0	0	0	0	39.5	48.2	49.7	0

Source: PubChem BioAssay
